Screens: PubChem, Broad Institute
This is one part of a sample in which hits are shown more often than they occur.
IDE exosite FP: exo-site inhibitors of human insulin-degrading enzyme. 6.3% of 17,000 active. P14735. z-score at 20 µM. purified IDE, FL-6b probe fluorescence polarization; stronger effect = lower value. AID 1259349;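 active = z-score of -3 or lower, meaning strong loss of probe binding signal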;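 note: His-tagged human IDE residues 42-1019 made in E. coli with 30 nM FL-6b probe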
Target sequence (P14735 42-1019 limits assumed): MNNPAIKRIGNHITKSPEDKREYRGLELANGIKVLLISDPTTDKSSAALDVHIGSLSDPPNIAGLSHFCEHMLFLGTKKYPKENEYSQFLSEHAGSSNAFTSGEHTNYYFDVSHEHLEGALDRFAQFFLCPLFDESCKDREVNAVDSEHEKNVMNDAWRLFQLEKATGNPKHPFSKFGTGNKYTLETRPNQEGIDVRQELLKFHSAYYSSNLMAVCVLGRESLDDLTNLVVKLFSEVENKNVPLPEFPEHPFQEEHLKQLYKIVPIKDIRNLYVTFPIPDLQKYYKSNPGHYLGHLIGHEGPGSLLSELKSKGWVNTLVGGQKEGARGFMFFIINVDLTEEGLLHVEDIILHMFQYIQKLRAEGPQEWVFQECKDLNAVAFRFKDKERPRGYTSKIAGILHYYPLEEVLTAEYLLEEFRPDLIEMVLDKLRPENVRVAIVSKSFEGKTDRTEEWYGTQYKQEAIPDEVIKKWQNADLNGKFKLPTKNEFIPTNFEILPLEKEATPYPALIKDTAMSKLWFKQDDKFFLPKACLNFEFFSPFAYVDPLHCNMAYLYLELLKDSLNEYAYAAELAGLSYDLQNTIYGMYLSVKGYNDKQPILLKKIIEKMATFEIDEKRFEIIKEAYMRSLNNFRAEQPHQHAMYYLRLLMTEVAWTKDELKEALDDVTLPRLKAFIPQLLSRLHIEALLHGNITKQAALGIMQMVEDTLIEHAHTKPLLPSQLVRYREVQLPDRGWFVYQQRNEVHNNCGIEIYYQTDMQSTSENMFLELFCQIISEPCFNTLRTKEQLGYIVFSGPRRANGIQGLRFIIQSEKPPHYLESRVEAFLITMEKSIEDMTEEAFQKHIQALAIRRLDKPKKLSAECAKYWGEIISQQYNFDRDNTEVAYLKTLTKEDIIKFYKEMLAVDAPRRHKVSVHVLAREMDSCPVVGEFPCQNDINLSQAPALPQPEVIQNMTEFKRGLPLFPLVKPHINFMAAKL
Of the large screens only hits and unclear results are named; the others gave an inactive call.

O=C(Nc1cccc(F)c1)N1CC(=O)N2[C@H](CO)[C@@H](c3ccc(-c4cccc(F)c4)cc3)[C@H]2C1	none
COc1ccccc1-c1ccc([C@H]2[C@@H](C#N)N[C@@H]2CO)cc1	none
COc1cccc(C#Cc2ccc([C@H]3[C@H]4CN(C(=O)Cc5cccnc5)CC(=O)N4[C@H]3CO)cc2)c1	IDE exosite FP -4.1
O=C(Nc1ccccc1)N1CCCCN2[C@H](CO)[C@H](c3ccc(Br)cc3)[C@H]2C1	none
O=C(NC1CCCCC1)N1CC(=O)N2[C@H](C1)[C@@H](c1ccc(-c3ccccc3)cc1)[C@@H]2CO	IDE exosite FP -9.08
COc1cccc(C#Cc2ccc([C@@H]3[C@H]4CN(C(=O)c5ccncc5)CC(=O)N4[C@H]3CO)cc2)c1	none
OC[C@H]1[C@H](c2ccc(-c3ccccc3F)cc2)[C@@H]2CN(Cc3cccnc3)CCCCN12	none
C[C@H](NC(=O)[C@H]1[C@H](CO)[C@H]2Cn3c(cccc3=O)[C@@H]1N2C(=O)C1CCC1)c1ccccc1	none
Cn1cnc(S(=O)(=O)N2CCCCN3[C@@H](CO)[C@@H](c4ccc(-c5ccccc5)cc4)[C@@H]3C2)c1	IDE exosite FP -5.6
CCC(=O)N1CC(=O)N2[C@H](C1)[C@H](c1ccc(C#Cc3cccc(OC)c3)cc1)[C@@H]2CO	IDE exosite FP -9.23
COc1ccc2c3c([nH]c2c1)[C@@H](CO)N(Cc1ccccc1Cl)CC31CN(C(=O)C2CC2)C1	none
COc1cccc(CN2[C@@H]3CNC[C@H]2C3c2ccc(-c3ccc(C#N)cc3)cc2)c1 (stereo not given in full)	none
CC(C)NC(=O)N1[C@H](C#N)[C@@H](c2ccc(C#CC3CCCCC3)cc2)[C@H]1CO	none
C[C@@H](NC(=O)C[C@@H]1CC[C@@H]2[C@H](COc3ccc(NS(=O)(=O)c4ccc(Cl)cc4)cc3C(=O)N2C)O1)c1ccccc1	none
c1cncc(CN2C[C@@H]3N[C@H](C2)C3c2ccc(-c3cccnc3)cc2)c1 (stereo not given in full)	none
N#C[C@@H]1[C@H](c2ccc(C3=CCCCC3)cc2)[C@H](CO)N1C(=O)C1CCOCC1	none
O=C(Nc1cccc(F)c1)N1C[C@@H]2N[C@H](C1)C2c1ccc(-c2ccccc2F)cc1 (stereo not given in full)	none
CS(=O)(=O)N1CC(=O)N2[C@H](CO)[C@H](c3ccc(C#Cc4cccc(F)c4)cc3)[C@@H]2C1	IDE exosite FP -9.05
COCC#Cc1ccc([C@@H]2[C@H](CO)N3CCCCN(C(=O)COC)C[C@@H]23)cc1	none
COc1ccc(-c2ccc([C@@H]3[C@H](CO)N4C(=O)CN(C(=O)NC(C)C)C[C@@H]34)cc2)cc1	none
COc1cccc(NC(=O)N2CC(=O)N3[C@H](C2)[C@H](c2ccc(C#CC4CCCCC4)cc2)[C@@H]3CO)c1	none
COc1ccc(S(=O)(=O)N2CC[C@@H]3[C@H](CO)Nc4ccc(Br)cc4[C@@H]32)cc1	none
CO[C@H]1CN(C)C(=O)c2cc(NC(=O)c3cnccn3)ccc2OC[C@H](C)NC[C@@H]1C	none
N#C[C@@H]1[C@@H](c2ccccc2-c2ccccc2F)[C@@H](CO)N1C(=O)c1ccccn1	none
C/C=C/c1ccc([C@@H]2[C@@H](CO)N(C(C)=O)[C@H]2CN(C(=O)COC)C(C)C)cc1	none
CCCC#Cc1ccc([C@H]2[C@@H](CO)N3C(=O)CN(S(=O)(=O)c4ccccc4C)C[C@@H]23)cc1	none
COCC(=O)N1[C@H](CO)[C@H]2c3ccccc3NC[C@H]21	none
Cc1ccc(-c2ccc([C@H]3[C@H](CO)N4C(=O)CN(C(=O)c5cccnc5)C[C@@H]34)cc2)cc1	IDE exosite FP -3.2
Cc1cccc(-c2ccc([C@H]3[C@@H](CO)N4C(=O)CN(C(=O)c5ccccc5)C[C@@H]34)cc2)c1	none
COc1ccc([C@H]2CC=CC[C@H](C)Oc3ccccc3C(=O)N(C)[C@H](C(C)C)C(=O)N2)c(OC)c1 (mixture of isomers)	none
OC[C@@H]1[C@@H](c2ccc(C#CC3(O)CCCC3)cc2)[C@H]2CN(Cc3cncnc3)CCCCN12	none
Cc1ccc(S(=O)(=O)Nc2ccc3c(c2)C(=O)N(C)[C@@H]2CC[C@@H](CC(=O)NCCc4ccncc4)O[C@H]2CO3)cc1	none
O=C(Cc1ccccn1)N1CC(=O)N2[C@H](C1)[C@H](c1ccc(-c3ccccc3)cc1)[C@@H]2CO	none
COc1cccc(C#Cc2ccc([C@@H]3[C@@H](C#N)N(C(=O)C4CC4)[C@H]3CO)cc2)c1	none
COc1cccc(-c2ccccc2[C@H]2[C@@H](C#N)N(C(=O)Cc3ccccc3)[C@H]2CO)c1	none
CS(=O)(=O)N1CCCCN2[C@@H](CO)[C@H](c3ccc(C#Cc4ccccn4)cc3)[C@@H]2C1	IDE exosite FP -3.9
CCC(=O)N1CC(=O)N2[C@H](CO)[C@@H](c3ccc(C#Cc4cccc(OC)c4)cc3)[C@@H]2C1	IDE exosite FP -5.16
O=C(Cc1ccccn1)N1CC(=O)N2[C@H](CO)[C@H](c3ccc(C#CC4CC4)cc3)[C@@H]2C1	none
CCS(=O)(=O)N1CCCCN2[C@H](CO)[C@@H](c3ccc(C#Cc4ccccn4)cc3)[C@@H]2C1	none
COc1cccc(-c2ccc([C@H]3[C@@H](C#N)N(C(=O)Cc4ccccc4)[C@@H]3CO)cc2)c1	IDE exosite FP -3.8
COCC(=O)N1CCCCN2[C@@H](CO)[C@@H](c3ccc(C#Cc4ccc(OC)cc4)cc3)[C@@H]2C1	none
CCCC#Cc1ccc([C@@H]2[C@H](CO)N3C(=O)CN(C(=O)NCCC)C[C@@H]23)cc1	none
Cc1cccc(-c2ccc([C@@H]3[C@H](CO)N4CCCCN(S(=O)(=O)c5cccc(C)c5)C[C@@H]34)cc2)c1	none
O=C(CC1CC1)N1CC(=O)N2[C@@H](CO)[C@@H](c3ccc(-c4cccnc4)cc3)[C@@H]2C1	none
O=C(Nc1ccc(F)cc1)N1CC(=O)N2[C@H](CO)[C@H](c3ccc(-c4ccccc4)cc3)[C@@H]2C1	none
CC(C)CC#Cc1ccc([C@H]2[C@H](CO)N3CCCCN(C(=O)Nc4ccccc4)C[C@@H]23)cc1	none
Cc1ccccc1-c1ccc([C@@H]2[C@@H](CO)N3CCCCN(S(=O)(=O)c4ccc(F)cc4)C[C@@H]23)cc1	IDE exosite FP -17.5
C[C@@H]1CN([C@@H](C)CO)C(=O)c2ccccc2-c2ccccc2CO[C@@H]1CN(C)C(=O)c1cc(Cl)cc(Cl)c1	none
CCS(=O)(=O)Nc1ccc2c(c1)C(=O)N(C)[C@@H]1CC[C@H](CC(=O)N[C@H]3CCN(Cc4ccccc4)C3)O[C@H]1CO2	none
CC(C)NC(=O)N1CCCCN2[C@H](CO)[C@H](c3ccc(C#Cc4ccccc4)cc3)[C@@H]2C1	IDE exosite FP -9.8
O=C(C1CC1)N1CC(=O)N2[C@H](CO)[C@H](c3ccc(C#CCc4ccccc4)cc3)[C@H]2C1	none
COc1ccc(-c2ccc(C3[C@H]4CNC[C@@H]3N4S(=O)(=O)c3cccc(C)c3)cc2)cc1 (stereo not given in full)	none
CCN(C[C@@H]1[C@@H](c2ccccc2)[C@@H](CO)N1C(=O)COC)C(=O)NC(C)C	none
O=C(CCN1CCCCC1)N[C@H]1CC[C@@H](CCn2cc(-c3cccc(F)c3)nn2)O[C@@H]1CO	none
CC(C)NC(=O)N1CCCCN2[C@@H](CO)[C@H](c3ccc(C#C[C@@H](C)O)cc3)[C@@H]2C1	none
O=C(C[C@H]1CC[C@@H]2NC[C@@H](O)COC[C@H]2O1)N1CCc2ccccc2C1	none
CN(C)CC(=O)N1[C@@H](C#N)[C@@H](c2ccc(-c3ccc(C(=O)N(C)C)cc3)cc2)[C@@H]1CO	none
O=C(NC[C@H]1[C@H](c2ccccc2)[C@H](CO)N1C(=O)Cc1cccnc1)C1CCC1	none
COc1cccc(-c2ccc([C@@H]3[C@@H](C#N)N(C(=O)Cc4ccccc4)[C@@H]3CO)cc2)c1	IDE exosite FP -5.3
COc1cccc(-c2ccccc2[C@H]2[C@@H](C#N)N(C(=O)Cc3ccccc3)[C@@H]2CO)c1	none
COCC#Cc1ccc([C@@H]2[C@H]3CN(C(=O)Nc4ccccc4F)CC(=O)N3[C@H]2CO)cc1	none
